Assay outcomes (PubChem BioAssay)
CHT inh: inhibitors of human choline transporter CHT; Q9GZV3; CHT-expressing cells, membrane potential dye, choline response; hits give low values; B-score at 10 µM; actives 0.86% (n = 310,000); AID 488975;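 active = B-score over 3 SD under the library average, and starting fluorescence ratio not unusually high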;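 also: choline stimulus applied at its EC90 after an EC20 pre-addition; B-score computed on integrated fluorescence ratio after choline addition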
Target sequence (Q9GZV3 whole entry, looked up): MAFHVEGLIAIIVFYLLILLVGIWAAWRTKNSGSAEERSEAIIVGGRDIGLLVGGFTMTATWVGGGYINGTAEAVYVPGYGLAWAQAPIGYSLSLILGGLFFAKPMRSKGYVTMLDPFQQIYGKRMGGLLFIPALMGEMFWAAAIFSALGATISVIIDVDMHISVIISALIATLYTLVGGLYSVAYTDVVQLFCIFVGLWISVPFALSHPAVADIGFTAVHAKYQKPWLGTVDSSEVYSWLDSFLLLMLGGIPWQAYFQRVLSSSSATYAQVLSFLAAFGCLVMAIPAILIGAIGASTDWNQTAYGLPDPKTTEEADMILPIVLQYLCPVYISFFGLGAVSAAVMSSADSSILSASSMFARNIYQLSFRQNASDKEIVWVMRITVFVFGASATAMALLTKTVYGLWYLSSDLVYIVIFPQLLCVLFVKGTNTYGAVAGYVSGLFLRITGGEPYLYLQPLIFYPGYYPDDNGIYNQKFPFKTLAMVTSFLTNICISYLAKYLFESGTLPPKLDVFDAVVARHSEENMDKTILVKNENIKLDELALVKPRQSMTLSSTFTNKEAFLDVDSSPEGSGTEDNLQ
CHT allo act: allosterically activates the human high affinity choline transporter. CHT-expressing cells, membrane potential dye, choline EC20; hits give high values; LV-AA mutant CHT in HEK293 cells. B-score at 10 µM. actives 0.49% (n = 310,000). AID 488977;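 active = initial fluorescence not abnormally high and integrated response B-score, plate-corrected, over 3 SD above library mean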
PHOSPHO1 inh: inhibitors of human PHOSPHO1 phosphatase | AID 1565 | Q8TCT1 | inhibition, % at 13.3 µM | actives 1.1% (n = 290,000) | recombinant PHOSPHO1, absorbance phosphatase assay; in the data active = inhibition above about 60%
TMEM16A act: mouse TMEM16A channel activation, primary screen | actives 0.3% (n = 340,000) | HEK293 TMEM16A/YFP-H148Q/I152L, iodide quench fluorescence; hits give low values | Q8BHY3 | B-score at 10 µM;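 active = fluorescence-ratio B-score plate-corrected deviation score at least 3 library SD below zero, with starting fluorescence score within 5 deviations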;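 also: channel opened by trigger with iodide after compound preincubation; score built on the fluorescence ratio of max minus min over baseline; more negative score means more quench and so TMEM16A activation or potentiation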
TMEM16A inh: mouse TMEM16A channel inhibition, primary screen; Q8BHY3; HEK293 TMEM16A/YFP iodide influx fluorescence, ionomycin; normalized B-score (activity score, 25-100; higher = stronger inhibition) at 10 µM; actives 1.2% (n = 310,000); AID 588511;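 active = ratio plate-corrected score three or more library SD toward inhibition, starting fluorescence score within five deviations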;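 also: score derived from kinetic fluorescence span divided by baseline fluorescence per well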
HDAC3 inhib: blocks human histone deacetylase 3; recombinant HDAC3, fluorogenic peptide/trypsin coupled, fluorescence; inhibition, % at 8.3 µM; actives 0.15% (n = 320,000); AID 2718; in the data active = inhibition above about 26%, passing the limit was not always enough
TMEM16A reconf: reconfirmed blocker of mouse TMEM16A calcium-activated chloride channel; shares compounds with TMEM16A inh; HEK293 TMEM16A/YFP-H148Q, iodide quench fluorescence; ionomycin added to raise cell calcium; inhibition, % at 10 µM; actives 39% (n = 2,300); AID 652189;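 active = mean duplicate percent inhibition, scaled so buffer wells are 0 and the reference blocker 100, over three buffer SD above buffer mean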
TMEM16A Ca cntr: calcium mobilization counter-screen hit for TMEM16A inhibitor series. shares compounds with TMEM16A inh. TMEM16A/YFP HEK293, Fluo4 calcium mobilization. calcium response (% of ionomycin), % at 10 µM. actives 2% (n = 2,300). AID 652231;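 active = duplicate-averaged calcium signal over 20% of the ionomycin maximum, relative to buffer baseline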;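 also: each well's signal is peak minus trough fluorescence divided by its pre-addition baseline; 0% = buffer wells and 100% = ionomycin wells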
YFP-HEK293 quench: acts in parental YFP-HEK293 cells lacking TMEM16A, counter-screen | AID 652233 | 2,300 tested, under 10 active | shares compounds with TMEM16A inh | YFP ratio F(max-min)/F0 at 10 µM | iodide YFP quench, ionomycin;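 active = yellow fluorescent protein signal ratio exceeding the buffer control mean by over 5 SD of those controls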;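 also: ratio is mean of duplicate wells from kinetic YFP trace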
ClC-1 inh: selectivity of TMEM16A inhibitors: inhibition of rat ClC-1 chloride channel | shares compounds with TMEM16A inh | CHO ClC-1-YFP, iodide influx fluorescence quench; iodide control reads 0, buffer control 100 | ratio percent, % at 10 µM | 2,300 tested, under 10 active | AID 652236;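 active = duplicate-mean ratio percent above the mean of iodide-only control wells, which defines zero, plus 5 of their SD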;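 also: higher percent means stronger block of ClC-1 iodide influx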
The depositor's hits bear a star; i = inactive; ? = inconclusive; . = no result given. This is a sample that favours compounds with a hit; in the whole collection about 3.2% have one here.

SMILES | CHT inh | CHT allo act | PHOSPHO1 inh | TMEM16A act | TMEM16A inh | HDAC3 inhib | TMEM16A reconf | TMEM16A Ca cntr | YFP-HEK293 quench | ClC-1 inh
CCOC(=O)c1c(NS(=O)(=O)c2ccc(Br)cc2)sc2c1CCC2 | i | i | . | i | 100* | 4.9 | 70.0%* | i | -0.904 | -6.5
O=C(NCC1CCCN1S(=O)(=O)c1cccs1)c1cccc([N+](=O)[O-])c1 (centres undefined) | i | i | . | i | i | -9.8 | . | . | . | .
C=CCN(C(=O)c1cccc(S(=O)(=O)N2CCN(C)CC2)c1)c1nc(-c2ccccc2)cs1 | i | i | 18.6 | i | 100* | -3.7 | 20.5%* | i | -1.02 | -7.0
O=C(CS(=O)CC(=O)N(CC(=O)NC1CCCC1)C1CCCC1)Nc1ccc(F)cc1 (centres undefined) | i | i | 22.1 | . | 25* | 2.3 | i | i | -1.07 | -8.0
Cc1ccc(S(=O)(=O)N2CCN(c3ncnc4sccc34)CC2)cc1 | i | i | 24.0 | i | 25* | 1.4 | 17.0%* | i | -1.23 | -13.0
COc1ccc(N2Nc3n[nH]c(N)c3N2)cc1 | i | i | -22.9 | i | i | 6.1 | i | i | -1.07 | -4.5
O=C(NCc1ccncc1)C(=O)Nc1nc(C23CC4CC(CC(C4)C2)C3)cs1 | i | i | -14.7 | i | 100* | 9.3 | 18.0%* | i | -1.05 | -19.0
COC(=O)c1ccc(NC(=S)NNC(=O)CC(C)C)cc1 | i | i | 38.7 | i | i | 2.1 | . | . | . | .
Cc1nnc(NC(=O)CSc2nc3[nH]ncc3c(=O)[nH]2)s1 | i | i | 24.3 | i | i | -5.1 | . | . | . | .
Cc1ccc(C(=O)CNc2ccc(C)cc2C)cc1 | i | i | 28.7 | i | i | -3.3 | . | . | . | .
CCCc1cc(Nc2cccc(OCC)c2)n2ncnc2n1 | i | i | 20.1 | i | i | 7.2 | . | . | . | .
CC(=O)c1cccc(NS(=O)(=O)c2ccc(-c3cnc(C4CC4)o3)cc2)c1 | i | i | 31.5 | i | 25* | 1.8 | 16.5%* | i | -1.03 | -17.0
CCN1C(=O)C(CC(=O)Nc2ccc(F)cc2)N(CCc2ccc(OC)cc2)C1=S (centres undefined) | i | i | -3.4 | i | 25* | 20.1 | i | i | -0.962 | -1.0
CC(C)CC(=O)c1c[nH]c(C(=O)NCCCN2CCOCC2)c1 | i | i | -7.7 | i | 25* | -3.1 | i | i | -0.994 | -9.5
C=CCC(C(=O)OC)(C(=O)OC)c1ccc([N+](=O)[O-])cc1[N+](=O)[O-] | i | i | 34.2 | i | i | -6.0 | . | . | . | .
Cc1ccc(NC(=S)NNC(=O)c2ccc(N3CCOCC3)c([N+](=O)[O-])c2)cc1Cl | i | i | 8.5 | i | 25* | 3.2 | 26.0%* | i | -1.14 | -6.5
OC(c1ccc(Cl)cc1Cl)C(Cc1cccnc1)n1cncn1 (centres undefined) | i | i | 15.3 | i | i | ? | . | . | . | .
CCOc1ccc(Nc2nc(NCCN3CCOCC3)nc(OC)n2)cc1 | i | i | 4.2 | i | 100* | 5.7 | i | i | -0.942 | -9.5
CNc1ccccc1C(C)(C)c1cc(-c2cccc(OC)c2)no1 | i | i | 27.1 | i | 25* | 12.9 | 23.0%* | i | -0.847 | -4.5
Cc1cccc(-n2c(SCC(=O)Nc3nonc3C)nnc2-c2ccoc2C)c1 | i | i | 12.1 | . | i | -2.2 | . | . | . | .
COc1cccc(C(=O)/C(C#N)=N/Nc2cccc(-c3ccnc(C)n3)c2)c1 | i | i | 14.7 | i | 100* | -7.0 | i | i | -1.03 | -5.5
Cc1ccc(C(=O)CC(=O)c2cc(Cl)ccc2O)cc1 | i | i | 11.5 | i | i | -2.5 | . | . | . | .
CCCc1cc(Nc2cccc(OC)c2)n2ncnc2n1 | i | i | 1.8 | i | 100* | 0.4 | i | i | -1.04 | -7.0
Cc1cc(C(=O)Cn2nnc(-c3ccc(Cl)cc3)n2)c(C)n1CC1CCCO1 (centres undefined) | i | i | . | i | 25* | -5.5 | 22.0%* | i | -0.846 | -12.0
COCCNC(=O)CN1c2ccccc2CC1C (centres undefined) | i | i | 14.8 | i | i | -9.1 | . | . | . | .
SMILES | CHT inh | CHT allo act | PHOSPHO1 inh | TMEM16A act | TMEM16A inh | HDAC3 inhib | TMEM16A reconf | TMEM16A Ca cntr | YFP-HEK293 quench | ClC-1 inh
CCC(C)n1c(C)nc2c(c1=O)c1nc3ccccc3nc1n2CCC1=CCCCC1 (centres undefined) | i | i | 19.4 | i | 25* | -4.2 | 21.5%* | i | -1.05 | -7.5
Cc1ccc(S(=O)(=O)Nc2cccc(-c3ccc4nncn4n3)c2)cc1 | i | i | . | i | i | . | . | . | . | .
CCOC(=O)c1cc(CC)sc1NC(=O)CC1SC(N)=NC1=O (centres undefined) | i | i | 22.8 | i | i | 8.9 | . | . | . | .
COc1ccc(/C=C(\C#N)c2nc3ccccc3[nH]2)cc1O | . | . | 18.7 | i | . | . | . | . | . | .
CN1/C(=C/C(=O)CSc2ccccc2C(=O)O)C(C)(C)c2ccccc21 | i | i | 3.6 | i | i | 10.6 | . | . | . | .
CC(Oc1ccc(Cl)cc1Cl)c1nc(-c2ccc(NC(=O)c3cccnc3)cc2)no1 (centres undefined) | i | i | -13.6 | i | 25* | 7.3 | i | i | -0.972 | -15.0
Cc1ccc(NC(=O)C(C)c2ccc(-c3ccccc3)c(F)c2)c(C)c1 (centres undefined) | i | i | 12.4 | i | 25* | -0.4 | i | i | -1.23 | -14.5
C/C(=N\NS(=O)(=O)c1ccc(Cl)c([N+](=O)[O-])c1)c1ccc(C)o1 | i | i | 26.1 | i | i | 0.0 | . | . | . | .
CC(C)(C)OC(=O)NCCCC[C@H](NC(=O)c1nc[nH]c1C(=O)NCc1ccc(CNC(=O)OC(C)(C)C)cc1)C(=O)OC(C)(C)C | i | i | -0.5 | i | i | ? | . | . | . | .
